Binding signal data for one sequence are collected here from publication PMC7862700, “An all-to-all approach to the identification of sequence-specific readers for epigenetic DNA modifications on cytosine”.

Holding throughout (assay): DAPPL (digital affinity profiling via proximity ligation, sequencing); 10 mM Tris-HCl pH 7.5, 50 mM NaCl, 1 mM DTT, 4% glycerol, room temperature, 30 min; GST-TFs on glutathione beads, 16-mer random dsDNA library, 0.1% formaldehyde crosslink after washing; high values mean tight binding
In assay [1] the target is T1, FLI1 (Homo sapiens, UniProt Q01543 1-452).
T1 sequence: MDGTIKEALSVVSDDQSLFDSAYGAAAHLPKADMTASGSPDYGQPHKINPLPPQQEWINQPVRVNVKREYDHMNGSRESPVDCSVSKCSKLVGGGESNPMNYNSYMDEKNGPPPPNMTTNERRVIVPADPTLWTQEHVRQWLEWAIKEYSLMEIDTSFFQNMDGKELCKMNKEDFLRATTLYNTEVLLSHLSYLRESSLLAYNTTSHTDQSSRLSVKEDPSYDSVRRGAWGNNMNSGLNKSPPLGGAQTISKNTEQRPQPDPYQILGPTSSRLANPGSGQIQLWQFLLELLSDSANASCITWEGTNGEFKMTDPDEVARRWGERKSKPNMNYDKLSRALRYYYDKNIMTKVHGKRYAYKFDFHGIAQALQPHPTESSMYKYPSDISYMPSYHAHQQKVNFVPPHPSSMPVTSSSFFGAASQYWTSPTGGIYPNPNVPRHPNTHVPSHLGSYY
To be noted: protein: recombinant; tags: N-terminal GST; dsDNA, one strand shown. Put shortly:
(§1)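 A tag-only sample was pooled with DNA-barcoded human transcription factors that had been expressed in yeast as GST fusions and captured on glutathione beads. The pools were incubated for 30 min at room temperature with 200 nmole of a random double-stranded 16-mer DNA library in Tris/NaCl/DTT/glycerol buffer, then washed, crosslinked with 0.1% formaldehyde, proximity-ligated (BsaI/T4 ligase, 1 h, 37 °C), PCR-amplified and sequenced on an Illumina NextSeq500. Binding signal is each hexamer's read frequency for a factor divided by its frequency for the tag-only sample.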

Assay [2] concerns the target T2, ELK1 (Homo sapiens, UniProt P19419 1-428).
T2 sequence: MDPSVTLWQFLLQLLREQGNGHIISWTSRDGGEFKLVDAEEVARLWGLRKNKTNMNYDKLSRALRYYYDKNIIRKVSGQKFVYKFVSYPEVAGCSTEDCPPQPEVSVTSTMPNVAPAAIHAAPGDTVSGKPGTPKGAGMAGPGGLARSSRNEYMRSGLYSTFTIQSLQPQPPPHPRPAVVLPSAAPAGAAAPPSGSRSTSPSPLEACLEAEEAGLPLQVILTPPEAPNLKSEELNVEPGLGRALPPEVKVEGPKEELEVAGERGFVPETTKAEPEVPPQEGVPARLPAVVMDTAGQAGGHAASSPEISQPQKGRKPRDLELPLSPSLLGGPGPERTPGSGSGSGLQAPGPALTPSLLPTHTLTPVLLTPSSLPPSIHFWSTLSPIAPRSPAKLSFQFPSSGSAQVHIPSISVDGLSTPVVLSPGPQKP
The following applies: protein: recombinant; tags: N-terminal GST; dsDNA, one strand shown. Put shortly:
as §1

The target of assay [3] is T3, GABPA (Homo sapiens, UniProt Q06546 1-454).
T3 sequence: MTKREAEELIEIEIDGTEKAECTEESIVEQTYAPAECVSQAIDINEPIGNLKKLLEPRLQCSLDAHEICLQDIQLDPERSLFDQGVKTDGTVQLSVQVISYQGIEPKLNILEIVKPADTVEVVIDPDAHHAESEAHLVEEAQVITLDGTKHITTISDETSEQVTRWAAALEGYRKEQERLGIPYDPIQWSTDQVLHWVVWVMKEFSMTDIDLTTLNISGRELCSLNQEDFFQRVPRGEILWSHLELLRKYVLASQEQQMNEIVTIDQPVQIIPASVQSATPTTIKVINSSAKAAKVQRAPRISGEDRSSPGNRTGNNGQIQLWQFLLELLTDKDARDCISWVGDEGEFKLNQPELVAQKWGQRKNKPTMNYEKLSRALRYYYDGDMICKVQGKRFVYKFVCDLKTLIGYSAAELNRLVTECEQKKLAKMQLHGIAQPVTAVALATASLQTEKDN
The following applies: protein: recombinant; tags: N-terminal GST; dsDNA, one strand shown. A digest of the protocol: as §1

Assay [4] concerns the target T4, ERG (Homo sapiens, UniProt P11308 1-479).
T4 sequence: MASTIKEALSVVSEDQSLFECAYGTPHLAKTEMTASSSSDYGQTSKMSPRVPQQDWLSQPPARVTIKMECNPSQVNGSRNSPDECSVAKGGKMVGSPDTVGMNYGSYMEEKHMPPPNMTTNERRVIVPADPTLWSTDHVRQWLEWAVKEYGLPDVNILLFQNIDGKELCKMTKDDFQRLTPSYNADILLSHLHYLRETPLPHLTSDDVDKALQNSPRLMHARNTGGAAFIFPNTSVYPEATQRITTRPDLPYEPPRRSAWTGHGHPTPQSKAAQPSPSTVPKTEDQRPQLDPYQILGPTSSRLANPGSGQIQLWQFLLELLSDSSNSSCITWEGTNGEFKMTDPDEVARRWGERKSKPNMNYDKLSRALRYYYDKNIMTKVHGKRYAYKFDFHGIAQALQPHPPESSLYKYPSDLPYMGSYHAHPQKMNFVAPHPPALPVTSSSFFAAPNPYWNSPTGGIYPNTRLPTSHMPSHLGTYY
To be noted: protein: recombinant; tags: N-terminal GST; dsDNA, one strand shown. A digest of the protocol:
as §1

In assay [5] the target is ELF1 (Homo sapiens, UniProt P32519 1-619). To be noted: protein: recombinant; tags: N-terminal GST; dsDNA, one strand shown. A digest of the protocol: as §1
Chain of ELF1 (P32519 whole entry): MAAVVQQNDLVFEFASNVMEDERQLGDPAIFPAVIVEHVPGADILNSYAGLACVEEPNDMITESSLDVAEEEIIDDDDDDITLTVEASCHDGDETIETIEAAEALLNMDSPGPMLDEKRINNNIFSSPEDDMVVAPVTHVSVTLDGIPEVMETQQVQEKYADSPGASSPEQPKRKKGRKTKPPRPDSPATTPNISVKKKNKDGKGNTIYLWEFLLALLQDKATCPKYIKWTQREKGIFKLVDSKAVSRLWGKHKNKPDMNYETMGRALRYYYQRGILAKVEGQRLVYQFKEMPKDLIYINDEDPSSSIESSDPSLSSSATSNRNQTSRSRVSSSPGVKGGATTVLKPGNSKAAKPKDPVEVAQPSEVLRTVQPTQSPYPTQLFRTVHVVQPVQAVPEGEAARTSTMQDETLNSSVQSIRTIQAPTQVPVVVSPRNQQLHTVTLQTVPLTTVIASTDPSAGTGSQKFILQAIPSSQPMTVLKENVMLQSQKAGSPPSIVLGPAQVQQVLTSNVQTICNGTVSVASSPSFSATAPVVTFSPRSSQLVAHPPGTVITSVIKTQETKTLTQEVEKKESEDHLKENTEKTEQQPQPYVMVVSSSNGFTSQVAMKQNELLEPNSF
Assay [6] addresses T5, EHF (Homo sapiens, UniProt Q9NZC4 1-300).
T5 sequence: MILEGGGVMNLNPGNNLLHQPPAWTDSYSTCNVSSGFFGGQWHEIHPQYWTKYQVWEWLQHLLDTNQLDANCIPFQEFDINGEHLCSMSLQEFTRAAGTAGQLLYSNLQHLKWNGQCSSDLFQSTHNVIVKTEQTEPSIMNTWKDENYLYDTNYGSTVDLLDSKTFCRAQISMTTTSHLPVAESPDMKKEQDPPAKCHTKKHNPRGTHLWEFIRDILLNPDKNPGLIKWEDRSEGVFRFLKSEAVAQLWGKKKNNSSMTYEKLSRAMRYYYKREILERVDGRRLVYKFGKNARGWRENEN
The following applies: protein: recombinant; tags: N-terminal GST; dsDNA, one strand shown. Put shortly:
as §1

For assay [7], the target named is SPI1 (Homo sapiens, UniProt P17947 1-270). To be noted: protein: recombinant; tags: N-terminal GST; dsDNA, one strand shown. A digest of the protocol:
as §1

For assay [8], the target named is SPIB (Homo sapiens, UniProt Q01892 1-262). To be noted: protein: recombinant; tags: N-terminal GST; dsDNA, one strand shown. A digest of the protocol: as §1
Chain of SPIB (Q01892 whole entry): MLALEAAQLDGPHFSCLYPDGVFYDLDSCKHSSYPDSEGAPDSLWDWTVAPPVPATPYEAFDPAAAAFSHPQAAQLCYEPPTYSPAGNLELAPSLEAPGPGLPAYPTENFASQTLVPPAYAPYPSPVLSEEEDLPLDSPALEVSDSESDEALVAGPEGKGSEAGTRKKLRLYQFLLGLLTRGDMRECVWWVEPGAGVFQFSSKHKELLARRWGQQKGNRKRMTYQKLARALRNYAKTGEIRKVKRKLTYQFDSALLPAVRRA
Assay [9] concerns the target T6, ELK3 (Homo sapiens, UniProt P41970 1-407).
T6 sequence: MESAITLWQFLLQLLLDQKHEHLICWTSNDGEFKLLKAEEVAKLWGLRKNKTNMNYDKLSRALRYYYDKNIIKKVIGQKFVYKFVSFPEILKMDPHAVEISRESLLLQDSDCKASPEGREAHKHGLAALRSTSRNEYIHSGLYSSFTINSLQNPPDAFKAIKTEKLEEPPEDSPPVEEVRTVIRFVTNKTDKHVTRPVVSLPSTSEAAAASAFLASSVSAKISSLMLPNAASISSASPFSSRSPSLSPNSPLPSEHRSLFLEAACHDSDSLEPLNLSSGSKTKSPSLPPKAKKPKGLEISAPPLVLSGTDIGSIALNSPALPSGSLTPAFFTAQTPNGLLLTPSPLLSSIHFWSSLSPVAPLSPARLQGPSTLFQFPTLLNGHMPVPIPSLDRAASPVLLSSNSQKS
To be noted: protein: recombinant; tags: N-terminal GST; dsDNA, one strand shown. A digest of the protocol:
as §1

Assay [10] addresses T7, FEV (Homo sapiens, UniProt Q99581 1-238).
T7 sequence: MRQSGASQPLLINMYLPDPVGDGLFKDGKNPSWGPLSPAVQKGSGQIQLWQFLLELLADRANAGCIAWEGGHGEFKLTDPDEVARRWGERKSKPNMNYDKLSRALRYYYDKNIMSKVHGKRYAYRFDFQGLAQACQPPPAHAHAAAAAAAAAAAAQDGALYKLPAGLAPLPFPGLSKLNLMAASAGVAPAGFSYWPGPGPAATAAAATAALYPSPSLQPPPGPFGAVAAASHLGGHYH
To be noted: protein: recombinant; tags: N-terminal GST; dsDNA, one strand shown. A digest of the protocol: as §1

In assay [11] the target is ETV5 (Homo sapiens, UniProt P41161 1-510). To be noted: protein: recombinant; tags: N-terminal GST; dsDNA, one strand shown. A digest of the protocol:
as §1

For assay [12], the target named is HSF1 (Homo sapiens, UniProt Q00613 1-529). To be noted: protein: recombinant; tags: N-terminal GST; chain copies: 3; dsDNA, one strand shown. Put shortly:
as §1

The target of assay [13] is T8, SPIC (Homo sapiens, UniProt Q8N5J4 1-248).
T8 sequence: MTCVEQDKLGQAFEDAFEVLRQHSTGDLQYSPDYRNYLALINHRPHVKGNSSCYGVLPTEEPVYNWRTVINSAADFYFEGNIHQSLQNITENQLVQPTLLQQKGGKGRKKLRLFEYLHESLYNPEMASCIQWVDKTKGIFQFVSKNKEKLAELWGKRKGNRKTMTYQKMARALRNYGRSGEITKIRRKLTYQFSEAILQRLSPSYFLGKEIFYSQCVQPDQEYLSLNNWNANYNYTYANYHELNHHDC
To be noted: protein: recombinant; tags: N-terminal GST; dsDNA, one strand shown. A digest of the protocol: as §1

In assay [14] the target is ELF4 (Homo sapiens, UniProt Q99607 1-663). To be noted: protein: recombinant; tags: N-terminal GST; dsDNA, one strand shown. A digest of the protocol:
as §1

In assay [15] the target is T9, ELK4 (Homo sapiens, UniProt P28324-2 1-405).
T9 sequence: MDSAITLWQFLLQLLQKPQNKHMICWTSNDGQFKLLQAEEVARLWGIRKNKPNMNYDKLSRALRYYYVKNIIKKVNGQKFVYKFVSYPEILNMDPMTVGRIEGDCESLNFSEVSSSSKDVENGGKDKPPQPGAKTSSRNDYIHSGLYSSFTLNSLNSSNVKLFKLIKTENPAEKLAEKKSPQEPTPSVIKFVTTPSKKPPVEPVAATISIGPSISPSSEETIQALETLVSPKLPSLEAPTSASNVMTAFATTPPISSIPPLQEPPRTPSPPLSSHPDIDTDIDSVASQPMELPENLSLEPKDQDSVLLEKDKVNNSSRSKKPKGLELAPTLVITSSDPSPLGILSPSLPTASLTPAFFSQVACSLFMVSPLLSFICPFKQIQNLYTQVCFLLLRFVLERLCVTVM
The following applies: protein: recombinant; tags: N-terminal GST; dsDNA, one strand shown. Put shortly: as §1

For assay [16], the target named is T10, ETV2 (Homo sapiens, UniProt O00321 1-342).
T10 sequence: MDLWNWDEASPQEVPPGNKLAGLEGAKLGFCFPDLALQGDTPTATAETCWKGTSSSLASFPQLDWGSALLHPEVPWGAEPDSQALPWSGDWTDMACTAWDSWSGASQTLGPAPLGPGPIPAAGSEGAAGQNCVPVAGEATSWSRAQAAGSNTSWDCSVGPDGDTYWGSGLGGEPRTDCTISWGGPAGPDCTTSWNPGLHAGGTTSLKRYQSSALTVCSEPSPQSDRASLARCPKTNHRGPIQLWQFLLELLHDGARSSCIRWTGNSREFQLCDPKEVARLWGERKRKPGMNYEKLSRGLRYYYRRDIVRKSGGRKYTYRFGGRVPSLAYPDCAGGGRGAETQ
The following applies: protein: recombinant; tags: N-terminal GST; dsDNA, one strand shown. Put shortly: as §1

Assay [17] concerns the target T11, ELF3 (Homo sapiens, UniProt P78545 1-371).
T11 sequence: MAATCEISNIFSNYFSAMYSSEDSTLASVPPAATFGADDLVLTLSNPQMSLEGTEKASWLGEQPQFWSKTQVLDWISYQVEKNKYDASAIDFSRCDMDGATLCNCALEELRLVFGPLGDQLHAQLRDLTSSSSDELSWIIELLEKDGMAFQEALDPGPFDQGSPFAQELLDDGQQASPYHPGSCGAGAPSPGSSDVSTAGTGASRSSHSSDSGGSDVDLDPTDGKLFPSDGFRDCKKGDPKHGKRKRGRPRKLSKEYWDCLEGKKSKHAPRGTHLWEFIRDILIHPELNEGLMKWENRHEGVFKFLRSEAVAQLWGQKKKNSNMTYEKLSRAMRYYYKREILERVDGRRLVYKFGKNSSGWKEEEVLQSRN
The following applies: protein: recombinant; tags: N-terminal GST; dsDNA, one strand shown. A digest of the protocol: as §1

Assay [18] has as its target CRX (Homo sapiens, UniProt O43186 1-299). The following applies: protein: recombinant; tags: N-terminal GST; dsDNA, one strand shown. A digest of the protocol:
as §1

In assay [19] the target is ETV1 (Homo sapiens, UniProt P50549 1-477). To be noted: protein: recombinant; tags: N-terminal GST; dsDNA, one strand shown. A digest of the protocol:
as §1

Chain of ETV1 (P50549 whole entry): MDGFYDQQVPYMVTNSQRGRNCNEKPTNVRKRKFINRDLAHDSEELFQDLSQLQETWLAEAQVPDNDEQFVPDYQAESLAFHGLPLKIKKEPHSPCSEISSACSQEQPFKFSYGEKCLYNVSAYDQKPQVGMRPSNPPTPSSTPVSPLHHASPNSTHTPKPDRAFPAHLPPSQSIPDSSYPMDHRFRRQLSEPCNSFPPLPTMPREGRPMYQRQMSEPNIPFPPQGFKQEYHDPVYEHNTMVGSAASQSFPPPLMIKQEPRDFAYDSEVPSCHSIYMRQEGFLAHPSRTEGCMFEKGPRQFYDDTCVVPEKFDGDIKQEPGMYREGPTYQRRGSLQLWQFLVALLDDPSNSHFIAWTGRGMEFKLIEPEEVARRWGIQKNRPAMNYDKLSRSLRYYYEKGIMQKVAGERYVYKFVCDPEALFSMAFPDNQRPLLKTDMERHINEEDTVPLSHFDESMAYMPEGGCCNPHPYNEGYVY
Chain of ELF4 (Q99607 whole entry): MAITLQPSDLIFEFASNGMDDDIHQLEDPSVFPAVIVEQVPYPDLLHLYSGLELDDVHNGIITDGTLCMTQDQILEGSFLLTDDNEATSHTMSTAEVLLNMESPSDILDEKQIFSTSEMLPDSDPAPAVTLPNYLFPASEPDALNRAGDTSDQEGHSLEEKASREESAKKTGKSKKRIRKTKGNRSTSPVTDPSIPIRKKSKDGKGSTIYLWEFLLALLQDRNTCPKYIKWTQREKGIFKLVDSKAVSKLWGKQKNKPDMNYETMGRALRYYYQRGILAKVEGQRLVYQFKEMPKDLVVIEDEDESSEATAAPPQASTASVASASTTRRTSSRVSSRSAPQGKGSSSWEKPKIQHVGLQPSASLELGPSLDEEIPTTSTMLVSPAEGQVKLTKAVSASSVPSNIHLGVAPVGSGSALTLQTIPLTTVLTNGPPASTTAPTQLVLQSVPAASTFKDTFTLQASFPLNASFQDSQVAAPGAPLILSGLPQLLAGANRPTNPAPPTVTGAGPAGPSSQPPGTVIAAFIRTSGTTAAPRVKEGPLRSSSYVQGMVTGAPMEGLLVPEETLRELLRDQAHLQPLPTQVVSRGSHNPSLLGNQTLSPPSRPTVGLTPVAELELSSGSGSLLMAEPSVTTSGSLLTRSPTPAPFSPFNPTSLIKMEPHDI
Chain of CRX (O43186 whole entry): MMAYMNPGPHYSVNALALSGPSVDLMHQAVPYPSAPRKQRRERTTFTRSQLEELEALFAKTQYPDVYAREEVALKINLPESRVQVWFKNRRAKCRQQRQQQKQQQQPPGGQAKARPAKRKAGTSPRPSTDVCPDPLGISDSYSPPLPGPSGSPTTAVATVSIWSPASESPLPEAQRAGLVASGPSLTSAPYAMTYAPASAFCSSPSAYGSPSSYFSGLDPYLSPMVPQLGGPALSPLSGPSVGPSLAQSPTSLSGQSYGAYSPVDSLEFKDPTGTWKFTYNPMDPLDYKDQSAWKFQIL
Chain of ETV5 (P41161 whole entry): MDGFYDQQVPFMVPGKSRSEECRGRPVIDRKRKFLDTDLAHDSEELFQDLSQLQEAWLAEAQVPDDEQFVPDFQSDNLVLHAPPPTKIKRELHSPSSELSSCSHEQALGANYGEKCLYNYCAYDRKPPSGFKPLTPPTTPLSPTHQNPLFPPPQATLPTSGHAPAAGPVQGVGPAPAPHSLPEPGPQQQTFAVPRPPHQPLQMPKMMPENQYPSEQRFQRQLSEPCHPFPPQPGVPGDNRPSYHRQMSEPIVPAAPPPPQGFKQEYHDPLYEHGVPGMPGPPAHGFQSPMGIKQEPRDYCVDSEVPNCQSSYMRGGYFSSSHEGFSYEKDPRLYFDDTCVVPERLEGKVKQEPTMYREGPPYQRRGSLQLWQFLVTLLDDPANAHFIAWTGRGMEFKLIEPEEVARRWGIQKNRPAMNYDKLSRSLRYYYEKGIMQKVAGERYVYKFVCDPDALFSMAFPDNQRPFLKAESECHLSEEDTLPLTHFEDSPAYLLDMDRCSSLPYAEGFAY
Chain of HSF1 (Q00613 whole entry): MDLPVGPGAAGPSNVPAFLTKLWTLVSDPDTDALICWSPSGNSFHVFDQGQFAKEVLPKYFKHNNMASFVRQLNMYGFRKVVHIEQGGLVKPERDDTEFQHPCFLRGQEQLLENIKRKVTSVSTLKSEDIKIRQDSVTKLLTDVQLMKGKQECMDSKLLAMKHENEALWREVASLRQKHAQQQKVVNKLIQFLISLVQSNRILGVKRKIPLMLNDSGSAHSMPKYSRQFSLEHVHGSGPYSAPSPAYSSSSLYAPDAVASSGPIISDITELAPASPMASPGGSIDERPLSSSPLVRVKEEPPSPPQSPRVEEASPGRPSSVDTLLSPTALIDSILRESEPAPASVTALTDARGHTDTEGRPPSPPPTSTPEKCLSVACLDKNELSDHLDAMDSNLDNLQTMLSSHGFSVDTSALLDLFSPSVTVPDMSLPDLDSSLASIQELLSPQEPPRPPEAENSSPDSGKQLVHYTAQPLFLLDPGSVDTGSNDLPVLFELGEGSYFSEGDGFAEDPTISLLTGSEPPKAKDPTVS

Turning to GTATTC, the binding signal in assay [1] is 1.33 fold enrichment (6-mer frequency, TF over GST control); in [2], 1.17 fold enrichment (6-mer frequency, TF over GST control); in [3], 1.26 fold enrichment (6-mer frequency, TF over GST control); in assay [4] it was 1.19 fold enrichment (6-mer frequency, TF over GST control); in assay [5] it was 1.22 fold enrichment (6-mer frequency, TF over GST control); in assay [6], 1.27 fold enrichment (6-mer frequency, TF over GST control). Besides, the binding signal in assay [7] was 1.31 fold enrichment (6-mer frequency, TF over GST control); in [8] it was 1.25 fold enrichment (6-mer frequency, TF over GST control); in assay [9], 1.3 fold enrichment (6-mer frequency, TF over GST control); in assay [10], 1.18 fold enrichment (6-mer frequency, TF over GST control); in [11], 1.32 fold enrichment (6-mer frequency, TF over GST control); in assay [12], 1.31 fold enrichment (6-mer frequency, TF over GST control). Moreover, the binding signal is 1.33 fold enrichment (6-mer frequency, TF over GST control) in [13]; 1.27 fold enrichment (6-mer frequency, TF over GST control) in [14]; 1.16 fold enrichment (6-mer frequency, TF over GST control) in [15]; 1.27 fold enrichment (6-mer frequency, TF over GST control) in assay [16]; 1.31 fold enrichment (6-mer frequency, TF over GST control) in assay [17]; 1.13 fold enrichment (6-mer frequency, TF over GST control) in [18]. For the same sequence, the binding signal in [19] was 1.22 fold enrichment (6-mer frequency, TF over GST control).
